Reference: the supplement of paper PMC6555819

Legend:
Assay in all cases: PBM binding z-score (relative to random genomic background probes); higher = stronger binding; sequences stand for … in GC…GCGATTGACAGCGTAGAATGAAGG
[1] = system: PPARg:RXRa DBDmut IVT, anti-RXR (DBD mutation: RXRa K156A/R161A, NR concentration 270 nM, RXRa partner concentration 90 nM)
Procedure, shortened: (§1)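 Ligand-free nuclear receptor dimers were applied to custom Agilent 4×180K protein-binding microarrays whose double-stranded probes carried direct-repeat seeds, single-nucleotide variants, half-site ablations and random human genomic background sequences in 34-nt variable regions. Incubation lasted 1 h. Binding z-scores were computed against the random background probes from regression-normalized fluorescence.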

[2] = system: PPARg:RXRa IVT, anti-PPARg (NR concentration 270 nM, RXRa partner concentration 90 nM)
Procedure, shortened: as §1

[3] = system: PPARg DBDmut:RXRa IVT, anti-PPARg (DBD mutation: PPARg1 K132A/R137A, NR concentration 270 nM, RXRa partner concentration 90 nM)
Procedure, shortened: as §1

[4] = system: PPARg DBDmut IVT, anti-PPARg (DBD mutation: PPARg1 K132A/R137A, NR concentration 270 nM)
Procedure, shortened: as §1

[5] = system: PPARg homodimer (NR concentration 180 nM)
Procedure, shortened: as §1

[6] = system: PXR:RXRa (NR concentration 270 nM, RXRa partner concentration 90 nM)
Procedure, shortened: as §1

[7] = system: PXR homodimer (NR concentration 270 nM)
Procedure, shortened: as §1

[8] = system: RARa:RXR (NR concentration 270 nM, RXRa partner concentration 90 nM)
Procedure, shortened: as §1

[9] = system: RARa homodimer (NR concentration 270 nM)
Procedure, shortened: as §1

[10] = system: RARb:RXRa (NR concentration 270 nM, RXRa partner concentration 90 nM)
Procedure, shortened: as §1

[11] = system: RARb homodimer (NR concentration 270 nM)
Procedure, shortened: as §1

[12] = system: RARg:RXRa (NR concentration 270 nM, RXRa partner concentration 90 nM)
Procedure, shortened: as §1

[13] = system: RARg homodimer (NR concentration 270 nM)
Procedure, shortened: as §1

[14] = system: RXRa DBDmut IVT, anti-RXR (DBD mutation: RXRa K156A/R161A, NR concentration 90 nM)
Procedure, shortened: as §1

[15] = system: RXRa homodimer (NR concentration 180 nM)
Procedure, shortened: as §1

[16] = system: THRa:RXRa (NR concentration 90 nM, RXRa partner concentration 90 nM)
Procedure, shortened: as §1

[17] = system: THRa homodimer (NR concentration 90 nM)
Procedure, shortened: as §1

[18] = system: VDR homodimer (NR concentration 270 nM)
Procedure, shortened: as §1

Sequence | PBM binding z-score [1] | PBM binding z-score [2] | PBM binding z-score [3] | PBM binding z-score [4] | PBM binding z-score [5] | PBM binding z-score [6] | PBM binding z-score [7] | PBM binding z-score [8] | PBM binding z-score [9] | PBM binding z-score [10] | PBM binding z-score [11] | PBM binding z-score [12] | PBM binding z-score [13] | PBM binding z-score [14] | PBM binding z-score [15] | PBM binding z-score [16] | PBM binding z-score [17] | PBM binding z-score [18]
ACTAGCAGGCCAAGGGGCACTCAAGATTAGTCCG | 0.959 | 1.41 | 0.105 | -0.646 | -0.02 | -0.175 | -0.332 | -0.0268 | -0.844 | 1.09 | 0.873 | 0.423 | 0.766 | -0.00995 | 0.366 | 0.0441 | -0.582 | 0.169
TTACCAAGGTGAAGGTCTTTGATCCCTCTGTAGA | 1.88 | 3.26 | -0.214 | 0.0438 | 0.225 | 0.389 | -0.43 | 0.847 | -0.184 | 1.65 | 0.775 | 0.2 | 0.513 | -0.154 | 0.759 | 1.73 | 0.592 | -0.396
GCTAGTTGGTCAGTAAAAGGTCACAAACCGGTCG | 0.812 | 2.83 | -0.571 | -0.0957 | 2.9 | 4.8 | 1.2 | 5.58 | 1.91 | 3.91 | 4.94 | 4.99 | 4.28 | 0.203 | 4.8 | 3.32 | 1.15 | 1.71
CCTAGTTGATCAAGGTCACACACGCTATAGGTAC | 2.26 | 3.44 | 1.49 | 1.07 | 3.39 | 4.28 | 3.62 | 4.24 | 2.05 | 3.95 | 4.44 | 4.24 | 4.06 | 2.8 | 4.2 | 4.25 | 4.11 | 4.32
CCTACTAGGCCAAAAAGGTCATTGATGCCGATAA | 5.03 | 4.58 | -0.262 | -0.187 | 2.71 | 4.88 | 5.01 | 5 | 1.4 | 4.09 | 4.74 | 4.81 | 4.61 | 1.38 | 4.95 | 3.35 | 0.809 | 2.99
CGTCCAAGGTCAGCAGGTCAGGGAAAGCGACGTG | 3.07 | 3.53 | -0.625 | -0.856 | 4.09 | 3.83 | 0.492 | 5.33 | 1.3 | 5.27 | 5.01 | 6.64 | 7.24 | 2.62 | 5.64 | 3.84 | 2.59 | 1.53
ATCTCTAGGTAAAGATAGTTCAGTTAATGCAAAT | 2.3 | 1.96 | 0.842 | 0.769 | 1.02 | 1.26 | 0.841 | 0.925 | 1.28 | 0.672 | 1.19 | 0.937 | 0.915 | 0.536 | 0.419 | 1.27 | 0.471 | 0.927
CGTCCAAGGTCAAAGAGGTCAGTGAATGCCGAGT | 3.99 | 4.53 | 0.213 | -0.987 | 5.13 | 6.71 | 12.7 | 6.05 | 1.8 | 5.48 | 5.66 | 7.1 | 7.62 | 4.35 | 7.47 | 4.48 | 3.36 | 6.32
TCGTGTAGGTTAGTCGGGGCATTCAGCCAACATA | 2.15 | 1.92 | -0.257 | -0.153 | 0.862 | 0.845 | 0.707 | 0.886 | 0.866 | 0.996 | 1.23 | 0.373 | 0.49 | 1.14 | 0.427 | 1.55 | 0.941 | 1.28
GCATAAAGGTAATACAAGGTGAAAGTCCGATTGT | 0.839 | 1.67 | 0.773 | 0.759 | 0.757 | 1.42 | -0.0245 | 1.99 | 0.262 | 1.11 | 1.18 | 1.15 | 0.92 | 0.231 | 1.32 | 4.64 | 0.994 | 0.291
GCATATAGGTAATACAATGTGAAAGTCCGATTGT | 4.03 | 2.5 | 1.42 | 1.13 | 0.581 | 0.112 | 0.544 | 0.557 | 0.819 | 0.0649 | -0.3 | 0.415 | 0.478 | 0.58 | 0.305 | 0.425 | -0.105 | 0.523
GCGACTGGGGCAAAGCAGGTTACCCTAAGGTTGG | 4.69 | 3.9 | -0.575 | -1.15 | 0.0575 | 0.0911 | -0.579 | 0.634 | -1.43 | 0.752 | 0.988 | 0.329 | 0.427 | -0.421 | 0.394 | 2.85 | 0.12 | -0.641
TTGCCTAGGTCATGGGCCAGTATACCACGCGAAC | 1.44 | 3.33 | 0.457 | 0.0191 | 0.932 | 1.95 | -0.21 | 2.8 | -0.254 | 4.07 | 3.1 | 4.39 | 4.41 | 0.413 | 3.94 | 3.35 | 1.54 | 0.622
ATCTCTAGGTAACAGGTTCAGTGAAAGAGAGGAC | 3.85 | 3.15 | 1.83 | 1.35 | 1.4 | 0.871 | 1.43 | 0.854 | 0.973 | 0.893 | 1.15 | 0.818 | 0.667 | 0.757 | 0.828 | 1.58 | 1.34 | 2.78
TCTTGTAGATCAAAAGTTAAGAAAGCCGAAGCCT | 1.79 | 0.791 | 1.09 | 0.787 | -0.327 | 0.243 | -0.268 | 0.155 | -0.386 | -0.12 | -0.728 | 0.0681 | -0.147 | 0.742 | 0.126 | -0.34 | -1.33 | -0.181
ATTACAGGGTCACTAGGCCAGAGTAGGTACGAAT | 3.81 | 5.92 | 2.92 | 2.81 | 2.63 | 3.43 | 0.344 | 4.32 | 1.19 | 4.46 | 3.38 | 5.4 | 5.25 | 2.67 | 5.24 | 3.48 | 1.5 | 2.93
